Assay outcomes (PubChem BioAssay)
Chronic BCR inh – blocks chronic active B-cell receptor signaling; ABC-DLBCL IkBa-CBG/CBR reporter, luminescence ratio, 4 h; Potency, µM (titrated, usually from 46.1 µM), actives largely listed as inhibitors; hit rate 0.05% among 340,000; active means well fitted inhibition curve with a large enough effect in the signal ratio, with a control signal flat, not every such curve was filed as active; inconclusive means small, poorly fitted or top-dose-only effect, or effect the other way, or a change in a side signal; the % refers to the signal ratio
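TMD8 human ABC-DLBCL cells with doxycycline-inducible IκBα–green luciferase fusion and unfused red luciferase, in 0.5% FBS medium; compounds up to 46 uM, 4 h at 37C. Green/red luminescence ratio, filter-overlap corrected, fitted to concentration-response curves.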
SW480 rereplic – induces DNA re-replication in SW480 colon adenocarcinoma cells | SW480 DNA re-replication, Hoechst DNA content imaging, 48 h | Potency, µM (titrated, usually from 46.1 µM), actives largely listed as activators | hit rate 1.8% among 340,000 | AID 624297; further: nearly all actives have a fitted effect of over 55% in size
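SW480 cells exposed to compounds for 48 hr at 37 C, 5% CO2, then Hoechst-stained 40 min. Nuclear DNA content imaged by fluorescence scanning (405 nm excitation, 500-530 nm emission); re-replication scored as increased high-intensity nuclei.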
IL-1B inflam inh – blocks inflammasome-driven IL-1 beta release | THP-1 LPS/ATP IL-1B secretion, AlphaLISA, 16 h; stronger effect = lower value | activity change, % at 57.5 µM | AID 743279 | hit rate 4.7% among 360,000; in the data active means activity change below about -50%; inconclusive means mostly about -30% to -49%
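Secreted IL-1B measured by AlphaLISA bead assay after 16 h compound exposure of THP-1 cells; compounds (final up to 57.5 uM) added 1 h before LPS (250 ng/mL) and ATP (1.25 mM) stimulation; lower signal means less secretion.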
MCF10A rerep – induces DNA re-replication in MCF 10a normal breast cells; MCF 10A DNA re-replication, Hoechst nuclear intensity, 48 h; hit rate 2.9% among 350,000; Potency, µM (highest dose often 46.1 µM), hits mostly activators; further: nearly all actives have a fitted effect of over 50% in size
TDP1 cell CPT – DT40-hTDP1 cell growth loss with CPT; Potency, µM (highest dose often 46.2 µM), most hits filed as inhibitors; hit rate 12% among 420,000; chicken DT40 Tdp1-/-;hTDP1 cells + 20 nM CPT, ATP luminescence, 48 h; further: nearly all actives have a fitted effect of over 55% in size
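Chicken DT40 Tdp1-/- cells complemented with human TDP1, 400 cells/well, exposed to compounds plus 20 nM camptothecin for at least 48 h at 37 C; viability read as ATP content by CellTiter-Glo luminescence.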
TDP1 cell noCPT – qHTS for Inhibitors of human tyrosyl-DNA phosphodiesterase 1 (TDP1): qHTS in cells in absence of CPT; DT40 Tdp1-/- hTDP1 cells, no CPT, ATP luminescence, 48 h; Potency, µM (highest dose often 46.2 µM), hits mostly inhibitors; hit rate 15% among 420,000; AID 686978, 2013; further: nearly all actives have a fitted effect of over 55% in size
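Cells were dispensed at 400 per well, compounds added by pin tool, plates incubated ≥48 hr at 37 °C, then CellTiter-Glo added for 30 min at room temperature before luminescence reading. Line: DT40 Tdp1-/- complemented with hTDP1; camptothecin omitted.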
Numbers stand for hits; – = inactive; ? = inconclusive; · = not tested or not shown; ! = a repeat was not active; [ ] = dose if it differs, or a comment. A selection: hits, their analogues and other compounds. The true share with any hit is near 19%. Unless noted, the call rests on the fitted dose curve; in most records, active means well fitted curve in the direction sought with a large enough effect; inconclusive means small, poorly fitted or top-dose-only effect, or another doubt; inactive means no such curve, though single readings can be large; an effect the other way counts as inactive or inconclusive.

SMILES | Chronic BCR inh | SW480 rereplic | IL-1B inflam inh | MCF10A rerep | TDP1 cell CPT | TDP1 cell noCPT
COc1ccc(S(=O)(=O)N2CCSC2c2ccc(N)cc2)cc1 (stereo unspecified) | – | – | – | – | – | –
COC(=O)c1ccc(Cl)cc1NC(=O)N(Cc1ccc(OC)cc1)C1CCN(C(C)=O)CC1 | · | · | · | · | ? | 7.31µM
Cc1ccc(-n2c(SCC(=O)O)nc3sc4c(c3c2=O)CCCC4)cc1 | – | – | – | – | – | –
O=[N+]([O-])c1ccc(-c2nc(-c3cccs3)c(-c3cccs3)[nH]2)cc1 | ? | ? | -81 | ? | 12µM | 12µM
CN(Cc1ccccc1)S(=O)(=O)c1ccc(Cl)c(C(=O)N2CCOCC2)c1 | · | · | – | · | 18µM | 21µM
O=[N+]([O-])c1nn(-c2ccc3c(c2)OCCO3)n(O)c1=NC1CCCCCC1 | – | – | – | – | ? | –
Cc1sc2c(c1C)c(=O)n(CCc1ccccc1)c(=O)n2Cc1cccc(F)c1 | · | · | · | · | ? | 5.8µM
O=c1oc2c(F)cc(F)cc2cc1S(=O)(=O)c1ccc(F)cc1 | · | · | · | · | – | –
O=C1c2oc3ccc(F)cc3c(=O)c2C(c2ccc(F)cc2)N1CCCN1CCOCC1 (stereo unspecified) | · | – | – | – | – | –
Cc1ccc(C(=O)NCC(=O)OCc2nc3ccsc3c(=O)[nH]2)cc1C | · | · | – | · | – | –
Cc1ccc(CNC(=O)c2ccc(N3CCCC3)c(NC(=O)Nc3ccc(F)c(Cl)c3)c2)cc1 | · | · | · | · | – | –
CCOC(=O)Cn1ncc2c3ccccc3n(CC(=O)OCC)c2c1=O | – | – | – | – | – | –
CC1(C)CCCC2(C)C(OCCO)=CC(=O)C=C12 (stereo unspecified) | · | · | – | · | – | –
O=C(/C=C/C=C/c1ccccc1)CC1(O)C(=O)N(CCc2ccccc2)c2ccccc21 (stereo unspecified) | – | – | -100 | ? | 21µM | 18µM
CC1(C(=O)NS(=O)(=O)c2cccs2)CCN1C(=O)Cc1ccccc1 (stereo unspecified) | · | · | – | · | – | –
CCCc1nc2cc(C)c(Br)c(C)n2c1Cc1ccsc1 | · | · | – | · | 11.6µM | 18.4µM
CCOc1ccc(NC(=O)c2ccc(NC(=O)N3CCSc4ncccc43)cc2)cc1 | · | · | · | · | – | –
CC(O)CNc1nc(N)[nH]c(=O)c1N=Nc1ccccc1 (stereo unspecified) | · | – | – | – | – | –
CCc1ccc(CNC(=O)Cc2ccc(NC(=O)C3=C(C)OCCS3)cc2)cc1 | ? | ? | – | ? | 1.2µM | 1.3µM
Cc1cc(O)ccc1N=Cc1c(C(F)(F)F)[nH][nH]c1=O | ? | – | – | ? | 23µM | 10µM
Cc1nc2ccccn2c1C(=O)CSc1ccc(Cl)cc1Cl | – | – | – | – | ? | 18µM
CCn1nnnc1SCC(=O)N(C1CCCCC1)C1CCCCC1 | – | –[9.22 µM] | – | – | 10µM | 11.2µM
Cc1ccc2nc(NC(=O)C3CCN(S(=O)(=O)c4cc([N+](=O)[O-])ccc4Cl)CC3)sc2c1 | ? | ? | ? | – | 9.2µM | 6.5µM
O=C(c1cc2cc(F)ccc2[nH]1)N1CCN(C(=O)c2ccco2)CC1 | – | – | – | – | ? | 20.6µM
COC(=O)CNC(=O)C(=O)OC | · | · | · | · | –[4.12 µM] | –[4.12 µM]
SMILES | Chronic BCR inh | SW480 rereplic | IL-1B inflam inh | MCF10A rerep | TDP1 cell CPT | TDP1 cell noCPT
CC1(C)COC(Cn2c3ccccc3c3ccccc32)O1 (stereo unspecified) | ? | ? | – | ? | ? | ?
CC(C)Cn1c(N)c(C(=O)COC(=O)c2ccc(Br)cc2)c(=O)n(C)c1=O | ? | – | ? | – | ? | 23µM
COc1ccc(-n2c(C)nc3cc(C(=O)NC4CCCC4)ccc32)cc1 | ? | · | · | · | – | –
N#C/C(=C/c1ccc(Oc2ccc([N+](=O)[O-])cn2)cc1)C(=O)N1CCOCC1 | – | – | – | – | ? | –
Cn1c(N)c(C(C[N+](=O)[O-])c2c(F)cccc2Cl)c(=O)n(C)c1=O (stereo unspecified) | ? | 16µM | – | ? | 2.6µM | 2.1µM
COC(=O)N/N=C/c1cc(N=Nc2ccccc2)ccc1O | – | – | – | – | ? | ?
O=C(COc1cccc(Cl)c1)Nc1ccc(N2CCOCC2)cc1 | – | – | – | – | – | ?
CC(C)N(C(=O)[C@H]1CC(CC(=O)NCc2cccc(C(F)(F)F)c2)C(=O)N2CCc3c([nH]c4ccccc34)[C@]12C)C(C)C (stereo partly specified) | – | – | ? | ? | 18.4µM | 23.1µM
CC1(C)C(=O)C=C[C@@]2(C)C1C=C[C@@]1(C)C2CC[C@@]2(C)C(c3ccoc3)OC(=O)C3OC312 (stereo partly specified) | · | · | · | · | 16µM | 12µM
CC1(Cc2ccccc2Cl)C(=O)Nc2cc(-c3ccccc3Cl)ccc21 (stereo unspecified) | · | · | – | · | ? | ?
CCCCCCn1c(=O)n2n(c1=O)C[C@]1(OC(=O)NCc3ccccc3F)CN(S(=O)(=O)c3ccc(C)cc3)C[C@]1(O)C2 | · | · | – | · | ? | 15µM
CC(C)Cc1ccc(S(=O)(=O)N2CCC(c3ccncc3)CC2)cc1 | – | · | · | · | 9.2µM | 7.3µM
CCOC(=O)c1ccccc1NC(=O)N1CCc2c(sc(C)c2CC)C1c1ccccc1 (stereo unspecified) | · | · | · | · | ? | 16µM
CC(C)CN(C(=O)CSc1nn(-c2ccc(Cl)cc2)c(=S)s1)C1CCS(=O)(=O)C1 (stereo unspecified) | ? | – | – | – | ? | 18µM
COc1ccc(CCNC(=O)CSc2nc(=O)n3cc(C)ccc3n2)cc1OC | – | – | – | – | – | –
c1ccc2c(c1)nc(N1CCOCC1)c1nncn12 | – | – | – | – | – | ?
CCOc1ccc(-c2cncc3nccn23)cc1 | · | · | -52 | · | – | –
O=C(CCS(=O)(=O)c1ccccc1)N(Cc1cccnc1)c1nc2ccc(F)cc2s1 | – | · | · | · | 3.26µM | 5.8µM
Cc1cc(NC(=O)C(C)(C)Oc2ccc(Cl)cc2)cc(-c2nc3ncccc3o2)c1O | · | · | · | · | – | –
Cc1ccc(Sc2c(C)nn(C(=O)COc3ccccc3Br)c2C)cc1 | · | · | · | · | – | –
CCC(=O)N1CCCC1(C)C(=O)Nc1ccc(C)c(C)c1 (stereo unspecified) | · | · | – | · | – | –
CSc1ccc(CCNC(=O)Cn2ncn3c(cc4ccccc43)c2=O)cc1 | · | · | · | · | – | –
Cc1ccc(-c2nc(NCCN(C)C)c3ccccc3n2)cc1 | ? | ? | -95 | – | – | ?
CNC(=O)COc1ccc(S(=O)(=O)N2CCCC2)cc1 | – | – | – | – | 29µM | ?
c1ccc2c(c1)CCc1ccccc1C2=C1CCNCC1 | · | – | -66 | – | 15µM | 13µM
